Test results reported in PubChem BioAssay AID1259415 (National Center for Advancing Translational Sciences (NCATS), 2018).
In all, about 410,000 compounds went through this assay and about 18,000 (4.4%) were called active. About 7% were inconclusive and are not listed. This is one part of a sample in which actives are shown more often than they occur. A number with no mark means an inactive call. Rule as the data show it: active = activity change below about -60%; inconclusive = no clear call, values can overlap the other calls; inactive = above about -39%.

Assay: qHTS Assay for inhibitors of the human cytomegalovirus (HCMV)
Details: HFF cells, HCMV-luciferase reporter, 72 h; at 57.5 µM; hits give low values
Summary of the method: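 Compounds were evaluated in HFFs infected with an HCMV luciferase reporter virus (MOI 1 PFU/cell). Luciferase in lysates collected 72 h post infection served as the replication measure.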
% is scaled to controls: 0 for no effect and ±100 for the full control effect.

Structure (SMILES) | activity change, negative = inhibition
c1ccc2c(c1)OCC(CNc1ncnc3nc[nH]c13)O2 (stereo not given) | -61.6% (active)
CCS(=O)(=O)c1ccc2c(c1)N(S(=O)(=O)c1ccccc1)CC(C(=O)O)O2 (stereo not given) | 4.24%
CCCNC(=O)c1ccc(N2CCC3(CC2)CC(c2ccc(Cl)cc2)=NO3)c([N+](=O)[O-])c1 | -72.5% (active)
COc1ccc(N2CCN(C(=O)[C@@H](NC(=O)c3cc(OC)cc(OC)c3)C(C)C)CC2)cc1 | -2.95%
CC(=O)Nc1ccc(NC(=O)COc2ccc(S(=O)(=O)NC(C)c3ccccc3)cc2)cc1 (stereo not given) | 28.7%
CC(C)NC(=O)C(=O)NCCCOC(C)C | -7.97%
O=C(OCCN1CCOCC1)C1(c2ccccc2)CCCCC1 | -71.6% (active)
COc1cccc(CNS(=O)(=O)c2csc(C(N)=O)c2)c1 | -30.1%
Cn1c(CCC(=O)OCC(=O)NCc2ccccc2Cl)nc(=O)c2ccccc21 | 14.9%
O=C1NC(c2cc3c(cc2Cl)OCO3)Oc2ccccc21 (stereo not given) | 17.7%
COc1cc(Cl)ccc1Nc1ncc(C(=O)N2CCN(c3ccccc3OC)CC2)c2ccccc12 | 9.53%
O=C(CCC1N=C2c3ccccc3N=C(SCc3ccccc3F)N2C1=O)NCCc1ccccc1 (stereo not given) | -29%
CCOC(=O)C1=C(N)N(c2ccc(C)cc2)C2=C(C(=O)CCC2)C1c1cccs1 (stereo not given) | -86.5% (active)
COc1ccc(NC(=O)/C(N=Nc2cccc(S(=O)(=O)Nc3ccc(SC(F)F)cc3)c2)=C(\C)O)cc1 | -70.6% (active)
COc1ccc(C(CCNCc2ccccc2F)c2ccc(F)cc2)cc1 (stereo not given) | -62.4% (active)
COCCn1c(SCC(=O)c2cc(C)ccc2C)nc2cc(C(=O)NC3CCCC3)ccc2c1=O | -4.52%
O=C(O)c1ccc(Cn2c(SCc3ccc(F)cc3)nc3ccncc32)cc1 | 0.974%
Cc1c(C)n(Cc2ccc(Cl)cc2)c2ccc(C(=O)N3CCN(c4ccccc4F)CC3)cc12 | 0%
Nn1c(SCC(=O)NC2CCCc3ccccc32)nnc1C1CC1 (stereo not given) | 40.9%
C#CC(C)(CC)NC(=O)Cn1nnc(-c2ccc(OCc3c(F)cccc3Cl)cc2)n1 (stereo not given) | -28.3%
COC(=O)c1ccccc1NC(=O)Cn1c(=O)n(-c2cccc(C(F)(F)F)c2)c(=O)c2c(C)c(C)sc21 | -21.9%
CC(C)Oc1ccc(CNC(=O)C2CCN(c3nc4ccccc4n(C)c3=O)CC2)cc1 | 3.39%
CCn1cc(C(=O)NCc2ccc(C)cc2)c(=O)c2cc(S(=O)(=O)N3CCc4ccccc4C3)ccc21 | 7.01%

Structure (SMILES) | activity change, negative = inhibition
CCOc1cc(C(=O)NCCc2csc3nc(-c4ccc(C)cc4)nn23)cc(OCC)c1OCC | -29.1%
O=C(CSc1ncc(CO)n1Cc1ccc(Cl)cc1)NCc1ccc(F)cc1 | 0.963%
CC(=O)Nc1ccc(CC#N)cc1 | 26.2%
C/C(N)=C(/C#N)C(=O)COC(=O)CNS(=O)(=O)c1ccc(C)cc1 | -80.1% (active)
CSc1nsc(NC(=O)Nc2ccccc2)n1 | -76.6% (active)
O=C(Nc1ccc(Br)cn1)C1CCN(S(=O)(=O)c2cccs2)CC1 | -89.3% (active)
O=C(CCCN1C(=O)/C(=C/c2ccccc2)SC1=S)Nc1ccc(O)cc1 | -85.4% (active)
COc1ccc(S(=O)(=O)N2CCc3ccccc32)cc1C(=O)Nc1cc(S(C)(=O)=O)ccc1Cl | -62.7% (active)
CCOC(=O)c1cc(OC(=O)c2ccccc2Cl)n(-c2ccccc2)n1 | -20.3%
CCOC(=O)c1c(-c2ccc(OC)cc2)oc2ccc(OCc3ccc(C(=O)OC)cc3)cc12 | -6.67%
Cc1ccc(-c2nnn(CC(=O)N(Cc3ccco3)C(C(=O)NC(C)(C)C)c3ccncc3)n2)o1 (stereo not given) | 9.51%
COc1cccc(C(=O)NCc2ccc3c(c2)CCN3C(=O)c2ccncc2)c1 | 8.47%
COc1ccccc1Nc1ncc(C(C)=O)c(C)n1 | 16.2%
COc1ccc(OC)c(CCNc2nc3cnc(-c4cccc(Oc5ccccc5)c4)cc3n2C)c1 | -30.5%
O=C(c1ccc(Cl)cc1)N1N=C(c2ccccn2)CC1(O)C(F)(F)F (stereo not given) | -98.8% (active)
c1ccc2sc(SNC3CCCCC3)nc2c1 | 15%
O=C(Nc1ccccc1Cl)N1CCN(c2ccc3nncn3n2)CC1 | -11.9%
Cc1ccc(NC(=O)CSc2nc3c([nH]c4ccccc43)c(=O)n2-c2ccccc2)cc1Cl | -24%
C/C(=N\Nc1nc(N2CCOCC2)nc(N2CCOCC2)n1)c1ccc([N+](=O)[O-])cc1 | -66% (active)
COc1cc2[nH]c(=S)n(CCN3CCCCC3C)c(=O)c2cc1OC (stereo not given) | -75.7% (active)
CCOC(=O)NN1C(=O)c2ccccc2NC1c1ccccc1O (stereo not given) | 54.6%
COc1ccc(OCCn2cc(C(=O)C3CCCCC3)c3ccccc32)cc1 | -16.3%
O=C(Nc1ccc2c(c1)OCO2)c1cc(-c2cccc(Cl)c2)on1 | 11.5%

Structure (SMILES) | activity change, negative = inhibition
COc1ccc(NC(=O)CCCc2nnc3n(CCC(C)C)c(=O)c4sccc4n23)c(OC)c1 | 12.6%
COc1ccc(NC(=O)N(C)C[C@@H]2OCCCC[C@@H](C)Oc3ccc(NC(=O)NC4CCCCC4)cc3C(=O)N([C@H](C)CO)C[C@@H]2C)cc1 | 1.75%
CCOC(=O)C1CCN(c2ncnc3c2c(-c2ccccc2)cn3-c2ccc(C)cc2)CC1 | -37.8%
COc1ccc(C)cc1Nc1n[n+](-c2ccccc2)c(-c2cccc(Cl)c2Cl)s1 | 8%
N#CCCN(CCC#N)c1nnc(-c2ccccc2)s1 | 3.02%
Cc1ccc(OCC(=O)c2cc(C)n(Cc3ccco3)c2C)c([N+](=O)[O-])n1 | -78.9% (active)
COc1ccccc1N(C)S(=O)(=O)c1ccc(Cl)c(C(=O)N2CCC(C(N)=O)CC2)c1 | -15.9%
O=C(c1ccc2c(c1)OCO2)N1CCNc2ccccc2C1 | -3.54%
CC(NC(=O)c1ccco1)c1ccc2c(c1)OCO2 (stereo not given) | 11.5%
Fc1ccc(C(Nc2ccc(Cl)c(C(F)(F)F)c2)c2nnc(-c3ccccc3)o2)cc1 (stereo not given) | -0.379%
Cc1ccc(NC(=S)N(CCCN2CCCC2)Cc2cccn2Cc2ccc(Cl)cc2)cc1 | -72% (active)
CCOC(=O)c1c(S(=O)(=O)N2CCCC(C(=O)NCc3cccc(C)c3)C2)c(C)n(C)c1C (stereo not given) | -0.309%
CC(C)c1ccc(Cn2c(COc3ccccc3)nc3ccccc32)cc1 | 57.2%
CCc1nc(C)cn1S(=O)(=O)c1cc(OC)c(C)cc1C | -33.9%
Cc1ccc(N2CCN(c3ccc([N+](=O)[O-])cn3)CC2)c(C)c1 | -6%
COc1ccc(Cl)cc1NC(=O)Cn1nc(-c2ccc(C)cc2)n(C)c1=S | 3.99%
COC(=O)c1c(C)oc(C)c1S(=O)(=O)NCc1ccc(Cl)cc1 | -3.12%
COc1ccccc1C(c1nnnn1C(C)(C)C)N1CCN(Cc2ccccc2)CC1 (stereo not given) | -19.3%
CC(C)(C)C(=O)CSc1ccc(S(=O)(=O)N2CCCC2)cn1 | 0%
CCN(CC)c1ccc(NC(=O)Cn2nc3c(cc2=O)CCCC3)c(C)c1 | -12.7%
CC(=NNC(=S)N1CCCCCC1)c1ccccn1 | -98.7% (active)
O=C1NC(=O)C2C1C(c1ccc([N+](=O)[O-])cc1)=NN2Cc1ccccc1 (stereo not given) | -71.6% (active)
CCOc1ccc(C(=O)N2CCN(CCc3ccccn3)CC2)cc1 | 7.37%

Structure (SMILES) | activity change, negative = inhibition
COC(=O)C(O)(c1ccc(NC(=O)c2ccco2)c(OC)c1)C(F)(F)F (stereo not given) | 14.6%
COc1ccc(CCNC(=O)c2nnc(CS(=O)(=O)c3ccccc3)o2)cc1OC | -33.4%
COc1ccc(Cn2c(=O)oc3ccccc32)cc1 | 6.27%
CCOC(=O)C1CCN(C(=O)COc2cccc3ccccc23)CC1 | -33.6%
CCN(CCCCOC(=O)c1ccc(OC)c(OC)c1)C(C)Cc1ccc(OC)cc1 (stereo not given) | -37%
Cc1ccc([C@H]2C[C@H](O)[C@@H](n3cc(COC(=O)c4ccccc4)nn3)CN2C(=O)C2CCCCC2)cc1 | 1.46%
COc1ccccc1N1CCN(c2ncnc3onc(-c4cccc(Cl)c4)c23)CC1 | 10.1%
CC(C)S(=O)(=O)c1oc(-c2ccc(F)cc2)nc1S(=O)(=O)c1ccc(F)cc1 | -98.8% (active)
O=[N+]([O-])c1cc([N+](=O)[O-])c2cccnc2c1O | -19.7%
O=C(CSc1ccccn1)N1CCN(S(=O)(=O)c2ccc(Cl)cc2)CC1 | -33.6%
Cc1ccc(N(C)C(=O)C2CCN(S(=O)(=O)c3ccc4c(c3)CCCN4C(=O)C3CCC3)CC2)cc1 | 8.58%
COc1ccc(CCNC(=O)C(=O)NCC(c2ccco2)S(=O)(=O)c2cccs2)cc1OC (stereo not given) | 0.563%
CCOC(=O)c1[nH]c(C)c(CCC(=O)N2CCN(c3ccccc3)CC2)c1C | -11%
Cc1ccc(S(=O)(=O)NNC(=O)/C=C/c2cccc(F)c2)cc1 | -26.4%
CCCC12CN3CC(CCC)(CN(C1)C3c1c[nH]c3ccc(OC)cc13)C2=O (stereo not given) | 14%
CC1=C(C)CC(C(=O)NNC(=O)c2csc3c2CCC(C(C)(C)C)C3)C(C(=O)O)C1 (stereo not given) | 35%
CCCNC(=O)C[C@@H]1CC[C@@H]2[C@H](COC[C@H](O)CN2C(=O)c2cc(Cl)cc(Cl)c2)O1 | -17.8%
COc1cc(C(=O)N2CCC(c3ccncc3)CC2)cc(OC)c1OC | 18%
CCNS(=O)(=O)c1ccc(CCC(=O)N2CCN(c3ccc(OC)cc3)CC2)cc1 | -33.4%
COc1cc2[nH]c(=O)n(Cc3ccc(C(=O)NCc4ccc(C)cc4)cc3)c(=O)c2cc1OC | -0.48%
CCOC(=O)c1c(C)n(S(=O)(=O)c2ccc(C)cc2C)c2ccc(NS(=O)(=O)c3ccc(C)cc3C)cc12 | 37%
